Experimental data as given in PubChem BioAssay AID1845225 (National Center for Advancing Translational Sciences (NCATS), 2023).
Records with an inconclusive call do not appear. Activity calls are given as the source filed them. Calls follow the shape of the dose curve; as a rule, active = well fitted curve in the direction sought with a large enough effect; inconclusive = small, poorly fitted or top-dose-only effect, or effect the other way, or another doubt; inactive = no such curve, though single readings can be large or run the other way.

Experiment: Confirmatory redox qHTS assay for identification of artifact compounds.
Conditions: Amplex Red/HRP redox cycling with DTT, fluorescence; series mostly up to 39 µM
Description: PI: Alexander Tropsha Ph.D. UNC Eshelman School of Pharmacy University of North Carolina, Chapel Hill, North Carolina Hits from high-throughput screening (HTS) of chemical libraries are often false positives due to their interference with the assay detection technology. In response to this problem, we generated the largest publicly available library of chemical liabilities and developed a free webtool to predict HTS artifacts, both of which are described herein. More specifically, we generated, curated, and integrated HTS datasets for thiol reactivity, redox activity, and luciferase (firefly and nano) activity. Using these curated datasets, we developed and validated several Quantitative Structure-Interference Relationship (QSIR) models to predict nuisance behavior. […] These models were employed for virtual profiling of the National Center for Advancing Translational Science's (NCATS) in-house library, and 256 compounds for each assay were selected for the experimental validation of nuisance behavior. The BA for these external predictions ranged from 58 to 78% for compounds within the applicability domains of the models. […] The models developed in this study, along with aggregation models previously developed by our group (SCAM Detective) were implemented in "Liability Predictor," an online tool which may be used as part of chemical library design or for triaging HTS hits. Both the models and the curated datasets are publicly available at https://liability.mml.unc.edu/.
PROTOCOL TABLE SEQUENCE No. (e.g., 1, 2, 3, etc.); […] (e.g., Cells, Incubation, Reagent, etc.); VALUE; DESCRIPTION. 1; Reagent; 3 uL; Amplex Red and HRP mixture. 2; Compounds and control; 16 nL; Kalypsis pin tool (Wako USA) equipped with a 1536-well pin head. 3; Incubation; 15 min. 4; Reagent; 1 uL; […]. 5; Incubation; 30 min. 6; Detection; Fluorescence, ViewLux microplate reader, 525 nm excitation, 598 nm emission. NOTES (numbers refer to Sequence numbers above) 1. 3 uL of a mixture containing Amplex Red (25 uM final concentration) and horseradish peroxidase (HRP; 250 mU/mL final concentration) in assay buffer (HBSS) was dispensed into all wells of a 1536-well assay plate (solid-bottom black plate; Greiner Bio One, Monroe, NC). 2. […] 3. 15 min. incubation at room temperature protected from light. 4. 1 uL of DTT (prepared fresh; final concentration 250 uM) was dispensed for a final assay volume of 4 uL. 5. Plates were centrifuged (121xg, 15 seconds) and incubated for 30 minutes at room temperature protected from light. 6. Samples were read for fluorescence (Ex/Em = 525(20)/598(25) nm) on a ViewLux CCD imager (PerkinElmer). Data were normalized to DMSO (0% activity) and DA3003 (10 uM final concentration; 100% activity) and the resulting percent inhibition data were fitted to a 4-parameter Hill equation using NCATS in-house software.

Compound | outcome
CCCOC(=O)c1ccccc1C(=O)OCCC | inactive
Cc1ccc(C(C)C)c(OCC(=O)N2CCN(CCc3ccncc3)CC2)c1 | inactive
Clc1ccc(C(Cl)(Cl)Cl)cc1Cl | inactive
Cn1c(=O)n(C)c2cc(CNCCc3ccccc3)ccc21 | inactive
Oc1cccc[c]1[Hg][Cl] | inactive
CSc1nc(NC(C)C)nc(NC(C)C)n1 | inactive
CCOc1ccc(CCNC(=O)c2cc3ccccc3n2CCN2CCOCC2)cc1OCC | inactive
